Counter-ions that a name gives are not always drawn.

In the assay the test system is Danio rerio larvae (5 dpf). Kind of assay: activity during period 15 (no stimuli), difference vs DMSO (percentage points (treated minus DMSO)); higher = more of the behaviour than the DMSO vehicle control. To be noted: 10 µM; exposure time: 3 h pre-incubation + 3 h imaging. On the procedure:
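5-dpf wild-type zebrafish larvae were imaged in 96-well plates. They were treated with 190 Tocris FDA-approved drugs at 10 µM (1 µl/ml DMSO) for 3 h before and 3 h during imaging at 28.5 °C, 48 larvae per drug. Automated image analysis gave % time moving and optomotor responses. Values are drug group mean minus DMSO vehicle mean (n=844), in percentage points, for 10 behaviours.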
Consider `CC[C@@H](C(N)=O)N1CCCC1=O` [Levetiracetam], for which the “activity during period 15” value was 4.21. For `COc1cc2c(cc1OC)C1CC(=O)C(CC(C)C)CN1CC2` (configuration not stated) [Tetrabenazine] the value was 3.06.

Consider `N[C@@H]1C[C@H]1c1ccccc1` [Tranylcypromine hydrochloride], for which the “activity during period 15” value is -10.3. For `CC(C)C[C@H]1C(=O)N2CCC[C@H]2[C@]2(O)O[C@](NC(=O)[C@@H]3C=C4c5cccc6[nH]c(Br)c(c56)C[C@H]4N(C)C3)(C(C)C)C(=O)N12` [Bromocriptine mesylate] the value was 3.6.

`CN1C[C@H](C(=O)N[C@]2(C)O[C@@]3(O)[C@@H]4CCCN4C(=O)[C@H](Cc4ccccc4)N3C2=O)C[C@@H]2c3cccc4[nH]cc(c34)C[C@H]21` [Dihydroergotamine mesylate]: the “activity during period 15” value is 1.37. For `CC(O)(CS(=O)(=O)c1ccc(F)cc1)C(=O)Nc1ccc(C#N)c(C(F)(F)F)c1` (configuration not stated) [Bicalutamide] the value was 5.81; for `CCN(C)C(=O)Oc1cccc([C@H](C)N(C)C)c1` [Rivastigmine tartrate], -7.13; for `Cc1cccc([C@H](C)c2c[nH]cn2)c1C` [Dexmedetomidine hydrochloride], -35.2. For `COc1ccc(C(CN(C)C)C2(O)CCCCC2)cc1` (configuration not stated) [Venlafaxine hydrochloride] the value was -20.4.

As to `C=CCN1C[C@H](C(=O)N(CCCN(C)C)C(=O)NCC)C[C@@H]2c3cccc4[nH]cc(c34)C[C@H]21` [Cabergoline], the “activity during period 15” value is -8.5. Take `C=C1C[C@@H]2[C@H](CC[C@]3(C)C(=O)CC[C@@H]23)[C@@]2(C)C=CC(=O)C=C12` [Exemestane]: the “activity during period 15” value was -15.7. For `O=c1[nH]c2ccccc2n1C1CCN(CCCC(c2ccc(F)cc2)c2ccc(F)cc2)CC1` [Pimozide] the value was -8.89.

These data come from the supplement of paper PMC9023506.
